# Assay results published in PubChem BioAssay AID602292 (National Center for Advancing Translational Sciences (NCATS), 2012).
# In all, about 1,300 compounds went through this assay and about 380 (29%) were called active. Another 37% or so got no clear call; they are omitted. The list shows a part of the results. Unmarked numbers belong to inactive results. Calls come from the whole dose curve; as a rule, active = well fitted inhibition curve with a large enough effect; inconclusive = small, poorly fitted or top-dose-only effect; inactive = flat fitted curve, though single readings scatter.
# Molecular target: Thyrotropin receptor (Homo sapiens) (UniProt P16473)
# Sequence (P16473 whole entry, looked up): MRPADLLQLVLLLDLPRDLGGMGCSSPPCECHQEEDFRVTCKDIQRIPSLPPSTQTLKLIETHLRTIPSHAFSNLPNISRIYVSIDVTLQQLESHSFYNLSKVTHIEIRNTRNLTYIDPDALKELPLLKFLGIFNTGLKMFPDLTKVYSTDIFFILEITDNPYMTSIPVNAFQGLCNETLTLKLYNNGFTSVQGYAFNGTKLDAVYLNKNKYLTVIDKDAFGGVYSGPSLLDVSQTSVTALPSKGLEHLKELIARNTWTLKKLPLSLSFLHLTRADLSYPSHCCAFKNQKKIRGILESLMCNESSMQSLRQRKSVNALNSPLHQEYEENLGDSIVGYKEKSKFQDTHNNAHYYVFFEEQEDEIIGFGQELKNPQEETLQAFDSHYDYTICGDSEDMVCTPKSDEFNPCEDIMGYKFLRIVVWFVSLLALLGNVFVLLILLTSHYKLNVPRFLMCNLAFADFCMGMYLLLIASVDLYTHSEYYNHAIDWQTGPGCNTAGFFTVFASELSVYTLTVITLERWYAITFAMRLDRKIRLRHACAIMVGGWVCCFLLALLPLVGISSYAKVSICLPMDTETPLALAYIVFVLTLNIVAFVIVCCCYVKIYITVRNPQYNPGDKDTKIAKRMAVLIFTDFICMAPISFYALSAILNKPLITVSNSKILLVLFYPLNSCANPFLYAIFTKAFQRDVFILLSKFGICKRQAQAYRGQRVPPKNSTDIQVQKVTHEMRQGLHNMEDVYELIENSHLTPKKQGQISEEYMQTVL
# Assay: qHTS for antagonists of the Thyroid Stimulation Hormone Receptor: Hit Validation in Primary Screen; note: nearly all actives have a fitted effect of over 80% in size;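 for activity change, negative = inhibition: cells stimulated with TSH at EC80 of 4 nM during compound exposure; cAMP by competitive HTRF where cellular cAMP lowers the 665 nm FRET signal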
# Conditions: TSHR-expressing cells, cAMP antagonist mode; series mostly up to 58 µM; activity change, negative = inhibition: at the top concentration
# Source text: The thyroid-stimulating hormone receptor (TSHR) is a member of the 7 trans-membrane-spanning receptor (7TMR) family of cell surface receptors. TSHR-mediated hyperthyroidism is important in thyroid pathology. The development of small molecule antagonists of TSHR may lead to therapeutic approaches for TSHR-mediated hyperthyroidism caused by constitutively activating mutations or stimulating auto-antibodies associated with Graves' disease. Graves' disease is the leading cause of hyperthyroidism and is caused by autoantibodies that stimulate TSHR (TsAbs) causing thyroid growth and unregulated overproduction of thyroid hormones and existing treatments have liabilities (agranulocytosis). In addition, TSHRs are known to be expressed in multiple extrathyroidal tissues including bone, brain, kidney, testis, fat and cells of the immune system but the role of the TSHR in these tissues is not clear. Therefore, TSHR antagonists/inverse agonists could be used as probes of extrathyroidal TSHR function. Finally, TSHR inverse agonists, which are a subclass of antagonists that inhibit agonist-independent (or basal or constitutive) TSHR signaling, could be used to inhibit TSH-independent signaling in patients with recurrent or metastatic thyroid cancer who are receiving thyroid hormone to suppress TSH.
# In collaboration between scientist from the NCGC and the NIDDK, a miniaturized HTRF high-throughput screen was developed. It's a cell based assay, where an anti cAMP antibody contains a fluorescent cryptate tag (excitation 337 nm; emission 620 nm) and the acceptor is cAMP-d2 (excitation 620 nm; emission 665 nm). When antibody and cAMP-d2 interact and are excited by a 337 nm light, a FRET occurs resulting in emission at 665 nm. The assay is competition between cAMP-d2 and cAMP (from the cell lysate). The homogeneous protocol allows for one step dispense after stimulation that is automation friendly. This is a hit validation assay using the primary screen format.
# NIH Chemical Genomics Center [NCGC]
# NIH Molecular Libraries Probe Centers Network [MLPCN]
# Assay Provider: Marvin Gershengorn, NIDDK
# 1. 3ul of 200 TSHR freshly harvested cells/well are dispensed into a 1536 TC-treated white solid bottom plate.
# 2. Through pintool addition, 23nl of compounds and control in 100% DMSO are added to the plate.
# 3. Then 1ul of EC80 TSH (4nM final) is added to the plate.
# 4. Assay is incubated at 37 deg C for 2 hours.
# 5. 2ul of cAMP antibody diluted 1:20 in lysis buffer is added.
# 6. Immediately following, 2ul of d2 diluted 1:20 in HBSS is added seperately.
# 7. The assay is incubated for 30 minutes at ambient room temperature.
# 8. The result is obtained by using a ViewLux read-out with HTRF settings.
# % is set by controls: 0 for no effect and ±100 for the full control effect; potency is the fitted concentration of half-maximal effect.
Compound,Potency,"activity change, negative = inhibition"
COC(=O)C1=C(c2ccc(-c3ccccc3)c(F)c2)C[C@@H]2CC[C@H]1N2C(=O)NCCc1ccccc1,6.01 µM (active),
O=C(Nc1ccc(Oc2ccc(Cl)cc2)c(Cl)c1)c1cc(I)cc(I)c1O,1.51 µM (active),
O=C(Nc1ccc2ccccc2c1)c1nn(C23CC4CC(CC(C4)C2)C3)cc1Br,,-7.52%
COC(=O)C1=C(c2ccc(OC(F)(F)F)cc2)C[C@@H]2CC[C@H]1N2C(=O)N1CCC(C)CC1,30.1 µM (active),
Nc1ccc(C2(c3ccc(N)cc3)c3ccccc3-c3ccccc32)cc1,6.01 µM (active),
CNc1cc(Cl)c2nonc2c1[N+](=O)[O-],4.78 µM (active),
COC(=O)C1=C(c2ccc(-c3ccccc3)c(F)c2)C[C@@H]2CC[C@H]1N2C(=O)NCCOc1ccccc1,5.36 µM (active),
O=C(C1CCN(c2nc3ccc(Br)cc3s2)CC1)N1CCC2(CC1)OCCO2,30.1 µM (active),
COC(=O)C1=C(c2ccc(-c3ccccc3)c(F)c2)C[C@@H]2CC[C@H]1N2C(=O)NCc1ccco1,21.3 µM (active),
Cc1nc2ccccc2c(=O)n1-c1cccc(C(F)(F)F)c1,,-3.92%
COC(=O)C1=C(c2ccc(OCc3ccccc3)cc2)C[C@@H]2CC[C@H]1N2C(=O)NCc1cccc(OC)c1,,-13.2%
N#CC(C#N)=NNc1ccc(-n2ccc(C(F)(F)F)n2)cc1,2.39 µM (active),
COC(=O)C1=C(c2ccc(-c3ccccc3)c(F)c2)C[C@@H]2CC[C@H]1N2C(=O)NCC1CC1,23.9 µM (active),
Cc1ccc(-n2c(C)nc3ccccc3c2=O)c(C)c1,,-2.85%
COC(=O)C1=C(c2ccc(-c3ccccc3)c(F)c2)C[C@@H]2CC[C@H]1N2C(=O)NC(C)C,23.9 µM (active),
CC12CCC3C(CC=C4CC5(CCC43C)OCCO5)C1CCC2=O (centres undefined),,-6.34%
COC(=O)C1=C(c2ccc(-c3ccccc3)c(F)c2)C[C@@H]2CC[C@H]1N2C(=O)NCCCOC(C)C,23.9 µM (active),
N#CC(C#N)=NNc1ccc([N+](=O)[O-])cc1,2.69 µM (active),
CCN(CC)S(=O)(=O)c1ccc(NN=C(C#N)C#N)cc1,6.01 µM (active),
Oc1ccc(Cl)cc1Cc1cc(Cl)ccc1O,30.1 µM (active),
CNc1ccc2oc(C[C@H]3O[C@@]4(CC[C@H]3C)O[C@H]([C@H](C)C(=O)c3ccc[nH]3)[C@H](C)C[C@H]4C)nc2c1C(=O)O,,-120%
Cc1ccccc1-c1nc(CS(=O)CC(=O)N2CCC3(CC2)OCCO3)c(C)o1 (centres undefined),,-7.84%
COc1cc(C(C)=O)ccc1OC(=O)N(C)c1ccccc1,,-4.44%
COc1cc(N2C(=O)CC(=O)NC2=O)cc(OC)c1OC,,-3%
